# Experimental data taken from ChEMBL document CHEMBL3988442, “University of Dundee, Small-Polar-MMV Screening Library” (2021).
# About 960 (1.5%) of roughly 66,000 compounds showed an effect of 50% or more. The list comes from a sample in which strong results are over-represented; it also holds similar structures and randomly drawn compounds.
# Test system: Trypanosoma brucei
# Experiment: Trypanosoma brucei 72 hour study
# Type: functional, organism-based
# Set-up: scale not given: in the data most compounds retested in dose-response had high values
structure (smiles),measurement,setting,value
Fc1cccc(CN2CCC[C@H](Cn3nnc(-c4ccccn4)n3)C2)c1,Percent Effect,"30.3 µM, […]",-22.29%
Fc1ccccc1CN1CCC[C@H](Cn2nnc(-c3cccs3)n2)C1,Percent Effect,"30.3 µM, […]",82.08%
Fc1ccccc1CN1CCC[C@@H](Cn2nnc(-c3cccs3)n2)C1,Percent Effect,"30.3 µM, […]",-5.522%
COc1cccc(CN2CCCC3(CCN(C(=O)N4CCCC4)C3)C2)c1.O=C(O)C(F)(F)F (stereo unspecified),Percent Effect,"30.3 µM, […]",-29.29%
COCCC1(C(=O)O)CCCN(C(=O)c2cc(Cl)ccc2F)C1 (stereo unspecified),Percent Effect,"30.3 µM, […]",-11.98%
CCC(C)Sc1nncn1-c1ccc(OC)nc1 (stereo unspecified),Percent Effect,"30 µM, 30.03 µM",74.74%
COc1ccc(-n2cnnc2SCC(=O)NC(C)C)cn1,Percent Effect,"30 µM, 30.03 µM",21.81%
COc1ccc(-n2cnnc2SCC(=O)N(C)C(C)C)cn1,Percent Effect,"30 µM, 30.03 µM",19.1%
CCOC(=O)[C@]12CCCN(Cc3cccs3)C[C@H]1CN(C(C)=O)C2.O=C(O)C(F)(F)F,Percent Effect,"30.3 µM, […]",-10.51%
Cn1cc(N2Cc3nc(N4CCOCC4)ncc3C2=O)cn1,Percent Effect,"30.3 µM, […]",-24.66%
COc1ccc(C)cc1CNCc1ccc(-n2nc(C)cc2C)nc1,Percent Effect,"30 µM, 30.03 µM",-31.15%
Cc1cc(C)n(-c2ccc(CNCc3ccc(OC(C)C)cc3)cn2)n1,Percent Effect,"30 µM, 30.03 µM",-15.45%
COc1cc(CNCc2ccc(-n3nc(C)cc3C)nc2)cc(OC)c1,Percent Effect,"30.3 µM, […]",5.745%
Cc1cc(C)n(-c2ccc(CNCc3cccc(C#N)c3)cn2)n1,Percent Effect,"30.3 µM, […]",62.16%
Cc1cc(C)n(-c2ccc(CNCc3ccc(F)c(F)c3)cn2)n1,Percent Effect,"30.3 µM, […]",53.31%
CNC(=O)COc1ccc(CNCc2ccc(F)cc2F)cc1,Percent Effect,"30 µM, 30.03 µM",4.908%
Cc1cc(C)n(-c2ccc(CNCc3ccc(F)cc3F)cn2)n1,Percent Effect,"30.3 µM, […]",61.76%
Cc1ccc(CNCc2ccc(-n3nc(C)cc3C)nc2)cc1,Percent Effect,"30 µM, 30.03 µM",-12.87%
Cc1cc(C)n(-c2ccc(CNCc3ccc(C)o3)cn2)n1,Percent Effect,"30.3 µM, […]",8.783%
CCn1cc(-c2c(C)c(C3CCOC(C)(C)C3)nc(N)c2C#N)cn1 (stereo unspecified),Percent Effect,"30 µM, 30.03 µM",-13.96%
Cc1ccc(C(=O)N2CCC3(CC2)CCN(Cc2ccccn2)C3=O)o1.O=C(O)C(F)(F)F,Percent Effect,"30 µM, 30.03 µM",-16.24%
CCOCC(=O)N1CCOCC2(CCN(c3ncccn3)C2)C1.O=C(O)C(F)(F)F (stereo unspecified),Percent Effect,"30.3 µM, […]",-43.52%
Cc1cc(NC(=O)N(CCO)Cc2ccsc2)no1,Percent Effect,"30.3 µM, […]",3.821%
Cc1nc(CN2CC[C@@H]3O[C@@H](C(=O)N4CCOCC4)C[C@@H]32)cs1.O=C(O)C(F)(F)F,Percent Effect,"30.3 µM, […]",-22.53%
CN(CCOc1cccc(S(C)(=O)=O)c1)c1ccccc1,Percent Effect,"30 µM, 30.03 µM",-2.31%
CCCOc1ccc(Cl)cc1CNc1ncnc2oc(C)nc12,Percent Effect,"30.3 µM, […]",18.57%
CCC(CNc1ncnc2oc(C)nc12)Cc1ccccc1 (stereo unspecified),Percent Effect,"30.3 µM, […]",10.79%
CCCOc1ccccc1CCCNc1ncnc2oc(C)nc12,Percent Effect,"30.3 µM, […]",99.92%
CC(=O)N1CCN(Cc2ccsc2)CC2(CC(=O)N(C)C2)C1.O=C(O)C(F)(F)F (stereo unspecified),Percent Effect,"30.3 µM, […]",-65.69%
O=C(c1cc(Cl)c[nH]c1=O)N1C[C@@H]2CC[C@H](C1)N(Cc1ccccc1)C2,Percent Effect,"30 µM, 30.03 µM",-61.83%
CC(=O)N1N=C(COc2ccc(Cl)cc2)OC1c1ccccc1 (stereo unspecified),Percent Effect,"30 µM, 30.03 µM",-14.14%
Cc1ccc(C(=O)Nc2cc(C(C)C)n[nH]2)cn1,Percent Effect,"30 µM, 30.03 µM",54.96%
CC(C)c1cc(NC(=O)c2ccc(NC3CC3)nc2)[nH]n1,Percent Effect,"30 µM, 30.03 µM",40.22%
CC(C)c1cc(NC(=O)c2ccncc2)[nH]n1,Percent Effect,"30.3 µM, […]",16.87%
same,Percent Effect,"10 mM, 10 mM as filed; unlikely as a test dose",-12.06%
Cc1ccc(CC(=O)NCC(O)c2cc(Cl)cc(Cl)c2)cn1 (stereo unspecified),Percent Effect,"30 µM, 30.03 µM",-24.81%
CC(C)c1cc(NC(=O)c2ccc([S+]([O-])C(C)C)cc2)[nH]n1 (stereo unspecified),Percent Effect,"30.3 µM, […]",80.42%
same,Percent Effect,"10 mM, 10 mM as filed; unlikely as a test dose",77.43%
CC(C)c1cc(NC(=O)c2ccc(C(=O)NC(C)(C)C)cc2)[nH]n1,Percent Effect,"30 µM, 30.03 µM",33.13%
Cc1ccc(CC(=O)Nc2cc(C(C)C)n[nH]2)cn1,Percent Effect,"30.3 µM, […]",101.5%
same,Percent Effect,"10 mM, 10 mM as filed; unlikely as a test dose",101.9%
CC(C)c1cc(NC(=O)c2cccnc2)[nH]n1,Percent Effect,"30.3 µM, […]",11.06%
same,Percent Effect,"10 mM, 10 mM as filed; unlikely as a test dose",-25.28%
CC(C)c1cc(NC(=O)Cn2cnc3ccccc3c2=O)[nH]n1,Percent Effect,"30 µM, 30.03 µM",1.416%
NCc1cnn(-c2ccccc2C(=O)NCc2ccccn2)c1,Percent Effect,"30.3 µM, […]",5.478%
O=C(O)C(F)(F)F.O=C1CC2(CCN(Cc3ccco3)C2)CN1c1ccc2c(c1)OCO2 (stereo unspecified),Percent Effect,"30 µM, 30.03 µM",43.65%
CN(C)C(=O)CN1C(=O)CCC12CCN(Cc1cccn1C)CC2.O=C(O)C(F)(F)F,Percent Effect,"30.3 µM, […]",-2.653%
COc1ccc([C@@H]2CN(C(=O)CCC(F)(F)F)C[C@H]2NC(C)=O)cc1,Percent Effect,"30 µM, 30.03 µM",98.96%
COc1ccc([C@@H]2CN(C(=O)CS(C)(=O)=O)C[C@H]2NC(C)=O)cc1,Percent Effect,"30 µM, 30.03 µM",-86.91%
CCOCC(=O)N1C[C@@H](NC(C)=O)[C@H](c2ccc(OC)cc2)C1,Percent Effect,"30 µM, 30.03 µM",-1.358%
COc1cccc(CN2CCCC3(CCN(C(=O)c4ccco4)C3)C2)c1 (stereo unspecified),Percent Effect,"30.3 µM, […]",7.427%
Cc1cc(C)n(C2CN(CC(=O)N(C)Cc3cnn(C)c3)C2)n1,Percent Effect,"30 µM, 30.03 µM",17.09%
COc1cccc(CN(C)C(=O)CN2CC(n3nc(C)cc3C)C2)c1,Percent Effect,"30 µM, 30.03 µM",1.154%
Cc1cc(C)n(C2CN(CC(=O)N(C)Cc3ccsc3)C2)n1,Percent Effect,"30 µM, 30.03 µM",62.05%
O=C(O)C(F)(F)F.O=C([C@H]1C[C@H]2OCC[C@H]2N(Cc2ccc(F)cc2)C1)N1CCCCO1,Percent Effect,"30.3 µM, […]",-288.9%
CCn1ccnc1CNCc1ccc(C)cc1OC(C)(C)C,Percent Effect,"30 µM, 30.03 µM",59.89%
Cc1ccc(CNCc2nccn2C)c(OC(C)(C)C)c1,Percent Effect,"30 µM, 30.03 µM",-9.651%
Cc1ccc(CNC(=O)NCc2nccn2C)c(OC(C)(C)C)c1,Percent Effect,"30 µM, 30.03 µM",-10.65%
Cl.c1nc(N2CCOCC2)ncc1-c1cncn1CCCN1CCCCC1,Percent Effect,"30.3 µM, […]",-26.24%
CCn1cc(NC(=O)NCC(O)COc2ccccc2)cn1 (stereo unspecified),Percent Effect,10 µM,2.207%
CN1CCCCC1c1ncc2c(n1)CCN(CCCc1ccccc1)C2 (stereo unspecified),Percent Effect,"30.3 µM, […]",98.5%
CN1CCCCC1c1ncc2c(n1)CCN(Cc1ccc(F)cc1)C2 (stereo unspecified),Percent Effect,"30.3 µM, […]",42.96%
Cc1ncc2c(n1)CN(CCCc1ccccc1)CC2,Percent Effect,"30.3 µM, […]",13.17%
same,Percent Effect,"10 mM, 10 mM as filed; unlikely as a test dose",-28.02%
COc1ccc(CN2CCc3nc(C4CCCCN4C)ncc3C2)cc1 (stereo unspecified),Percent Effect,"30 µM, 30.03 µM",-5.648%
CN1CCCCC1c1ncc2c(n1)CCN(Cc1ccc(Cl)c(F)c1)C2 (stereo unspecified),Percent Effect,"30.3 µM, […]",88.41%
CN1CCCCC1c1ncc2c(n1)CCN(Cc1ccccc1Cl)C2 (stereo unspecified),Percent Effect,"30 µM, 30.03 µM",-6.551%
O=C(C1CCOCC1)N1C[C@H]2CCC[C@@]2(COc2ccccn2)C1.O=C(O)C(F)(F)F,Percent Effect,"30 µM, 30.03 µM",15.32%
Cl.Cn1nc(C2CCCN(Cc3cc(F)cc(F)c3)C2)c2nccnc21 (stereo unspecified),Percent Effect,"30.3 µM, […]",30.77%
CCNC(=O)[C@@H]1C[C@H](N)CN1C1CCN(c2ccccc2OC)CC1,Percent Effect,"30.3 µM, […]",99.36%
CNC(=O)[C@@H]1C[C@@H](N)CN1C1CCN(Cc2ccccn2)CC1,Percent Effect,"30.3 µM, […]",-17.78%
CNC(=O)[C@@H]1C[C@@H](N)CN1C1CCN(c2ccccc2F)CC1,Percent Effect,"30.3 µM, […]",11.28%
O=C(NCCCn1nc2ccccn2c1=O)Nc1ccccc1,Percent Effect,"30.3 µM, […]",-36.69%
OC(COCc1ccco1)CSc1nnc2ccccn12 (stereo unspecified),Percent Effect,"30.3 µM, […]",-18.97%
OC(COCc1ccco1)CN1CCC(Cn2cccn2)CC1 (stereo unspecified),Percent Effect,"30 µM, 30.03 µM",-22.56%
Cc1ccc(-n2c(C)nnc2SCC(O)COCc2ccco2)cc1 (stereo unspecified),Percent Effect,"30.3 µM, […]",100%
N#Cc1ccc(OCC(O)CN2CCC(c3ccn[nH]3)CC2)cc1 (stereo unspecified),Percent Effect,10 µM,5.752%
OC(COc1ccccc1)CN1CCC(c2ccn[nH]2)CC1 (stereo unspecified),Percent Effect,"30 µM, 30.03 µM",-29.13%
OC(COc1ccc(F)cc1)CN1CCC(c2ccn[nH]2)CC1 (stereo unspecified),Percent Effect,10 µM,90.5%
CN1[C@H](Cn2cccn2)C[C@@H]2CN(Cc3cccs3)CC[C@@H]21.O=C(O)C(F)(F)F.O=C(O)C(F)(F)F.O=C(O)C(F)(F)F,Percent Effect,"30.3 µM, […]",-3.772%
CN(C)CCn1c([C@H]2CCCO2)cc2cccnc21,Percent Effect,"30.3 µM, […]",1.858%
O=C(O)C(F)(F)F.O=S(=O)(C1CC1)N1CC[C@]2(C[C@@H](Oc3ncccc3F)CO2)C1,Percent Effect,"30 µM, 30.03 µM",13.6%
Cc1cnc(N2CC[C@@H]3CN(CCC(C)C)S(=O)(=O)[C@@H]3CC2)nc1,Percent Effect,"30.3 µM, […]",13.68%
CC(C)CN1C[C@H]2CCN(c3ncccn3)CC[C@H]2S1(=O)=O.O=C(O)C(F)(F)F,Percent Effect,"30 µM, 30.03 µM",7.131%
CCc1cnc(N2CC[C@@H]3CN(CCC(C)C)S(=O)(=O)[C@@H]3CC2)nc1.O=C(O)C(F)(F)F,Percent Effect,"30.3 µM, […]",50.26%
COc1ccccc1OCCc1cc(C2CCNC2)n[nH]1.Cl.Cl (stereo unspecified),Percent Effect,"30.3 µM, […]",-27.23%
CC(=O)N1CCN(C)CC(COCc2ccccc2)C1 (stereo unspecified),Percent Effect,"30.3 µM, […]",18.55%
Cc1cnc(C(=O)N2CCC(COCc3ccccc3)C2)cn1 (stereo unspecified),Percent Effect,"30.3 µM, […]",-6.003%
CC(C)(C)C(=O)N1CCC(COCc2ccccc2)C1 (stereo unspecified),Percent Effect,"30.3 µM, […]",100.1%
Cc1nn(C)c2c(=O)n(CC(=O)NCc3ccccn3)ccc12,Percent Effect,"30 µM, 30.03 µM",-0.211%
CC(C)C(CCO)NC(=O)Nc1cc(F)ccc1-n1cccn1 (stereo unspecified),Percent Effect,"30.3 µM, […]",-14.63%
C[S+]([O-])CCNC(=O)Nc1cc(F)ccc1-n1cccn1 (stereo unspecified),Percent Effect,"30.3 µM, […]",-162.3%
CC(C)C(O)CCNC(=O)Nc1cc(F)ccc1-n1cccn1 (stereo unspecified),Percent Effect,"30.3 µM, […]",88.94%
CN(CCO)C[C@@H]1CN(C2CCN(c3ccccc3Cl)CC2)C[C@@H]1CO,Percent Effect,"30 µM, 30.03 µM",13.3%
CC1CN(Cc2cccnc2)CCN1c1ccc2nncn2n1 (stereo unspecified),Percent Effect,"30.3 µM, […]",7.126%
same,Percent Effect,"10 mM, 10 mM as filed; unlikely as a test dose",-16.61%
CC1CN(Cc2cccc(C#N)c2)CCN1c1ccc2nncn2n1 (stereo unspecified),Percent Effect,"30 µM, 30.03 µM",-20.22%
CC1CN(CC2CCCCC2)CCN1c1ccc2nncn2n1 (stereo unspecified),Percent Effect,"30 µM, 30.03 µM",-45.41%
CC1CN(CC2CCCC2)CCN1c1ccc2nncn2n1 (stereo unspecified),Percent Effect,"30 µM, 30.03 µM",98.48%
CC1CN(CC(=O)NC2CCCC2)CCN1c1ccc2nncn2n1 (stereo unspecified),Percent Effect,"30 µM, 30.03 µM",-13.42%
COc1cccc(CN2CCN(c3ccc4nncn4n3)C(C)C2)c1 (stereo unspecified),Percent Effect,"30 µM, 30.03 µM",97.2%
